# Assay results: PubChem BioAssay (NCI)
# Compounds without any hit were thinned out: in the full panel of roughly 79,000, 15% have a hit. Unmarked numbers belong to inactive results. Activity calls are given as the source filed them. No stated cut-off is given here; in the data, active means growth inhibition above about 70%; inactive means the rest.
# Experiment: NCI Yeast Anticancer Drug Screen. Data for the rad52 strain (AID 147);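 further: 0% = growth of vehicle-treated control cultures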
# Conditions: S. cerevisiae rad52 mutant growth inhibition, hits give high values
# Protocol: Growth inhibition of yeast strains with defined genetic alterations is measured as a screen for potential anti-cancer activity. Selected strains with alterations in DNA damage repair or cell cycle control were exposed to compounds and growth inhibition was measured relative to vehicle treated controls. The strain used in this assay is rad52
Compound,growth inhibition (at 1.2 µM),growth inhibition (at 3.7 µM),growth inhibition (at 11.0 µM),growth inhibition (at 33.0 µM),growth inhibition (at 100.0 µM)
CC(C)=CCC/C(C)=C/CN1C(=O)C=CC1=O,9%,36%,99% (active),99% (active),99% (active)
C/C(=N\Sc1ccccc1)c1ccccc1O,1%,4%,2%,21%,85% (active)
O=C(NCCNCCNC(=O)c1cc(-c2ccccc2)nc2ccccc12)c1cc(-c2ccccc2)nc2ccccc12,-3%,-3%,-3%,-5%,41%
CC(C)(Br)C(=O)/C=C/c1ccccc1,8%,21%,47%,73% (active),91% (active)
CS(=O)(=O)O.[Ag],72% (active),99% (active),99% (active),99% (active),98% (active)
O=C(Oc1ccc([N+](=O)[O-])cc1)c1ccc([N+](=O)[O-])cc1,7%,7%,1%,19%,26%
CCCCCCCN1C(=O)c2ccccc2C1=O,-1%,-1%,-3%,11%,28%
Cc1cc(C)c2[s+]snc2c1,12%,7%,16%,29%,54%
